This is part of a sample that, as a whole, favours compounds with a hit. Of some 83,000 tested, about 20% had one in any assay.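 Treatment: one concentration, 48 hours, 96-well format. Scoring: percent growth, with anything below 10 considered active.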 A number with no mark means an inactive call. Active and inactive are the calls of the source.
System: OVCAR-5 ovarian
Experiment: NCI-60 one-dose screen, 48 h (100 = growth as untreated, 0 = no growth, -100 = all killed)
Conditions: 10 µM unless noted
Protocol: Growth inhibition of the OVCAR-5 human tumor cell line is measured as a screen for anti-cancer activity. Cells are grown in 96 well plates and exposed to the test compound for 48 hours. Compounds are tested at a single concentration, which is 10^-5 M for most compounds. The reported endpoint is percent growth (GI% or GIPRCNT), where numbers from 0 - 100% represent growth inhibition, and numbers from -100% - 0 represent cell death. For example, a value of 40 represents 60% growth inhibition. A value of 0 means no net growth occurred over the course of the experiment. A value of -40 indicates 40% of cells at the beginning of the experiment died by the end of the experiment. A value of -100 means all cells are dead at the end of the experiment.
NCI-60 Human Tumor Cell Lines Screen was performed using the standard one-dose NCI protocol, which is described in more detail at https://dtp.cancer.gov/discovery_development/nci-60/default.htm.
Compounds with GIPRCNT values below 10 were considered active. Activity score was based on GIPRCNT using the following formula: […]
Score is 0 for GIPRCNT values of 100 or above, 50 for GIPRCNT values of 0, and 100 for GIPRCNT values of -100.

SMILES | growth
Cc1[nH]c(=O)[nH]c(=O)c1CCSSCCc1c(C)[nH]c(=O)[nH]c1=O | 110%
CCOc1cc(/C=C/C(=O)CC(=O)/C=C/c2ccc(OC(=O)CNc3nc4ccc(OC)cc4s3)c(OCC)c2)ccc1OC(=O)CNc1nc2ccc(OC)cc2s1 | 99%
O=C1NC(=S)S/C1=C\c1cc(Br)ccc1O | 91.6%
COc1cc(/C=C/c2cc(/C=C/c3ccc(O)c(OC)c3)n(C(=O)c3ccc(Cl)cc3)n2)ccc1O | 79.9%
N/C(=N\C(N)=N\c1nc2ccccc2s1)c1ccnc(Cl)c1 | 57.9%
O=C(O)CCNS(=O)(=O)c1ccc(-c2ccccc2)cc1 | 107%
CN(C)CCC(=O)Nc1ccc(-n2cc(-c3cccc(NC(=S)Nc4cccc(-c5cn(-c6ccc(NC(=O)CCN(C)C)cc6)nn5)c4)c3)nn2)cc1 | 113%
C[C@H]1c2cccc(O)c2C(O)=C2C(=O)[C@]3(O)C(O)=C(C(N)=O)C(=O)[C@@H](N(C)C)[C@@H]3[C@@H](O)[C@@H]21 | 78.4%
C=C(CN1CCc2c([nH]c3ccccc23)C1)c1ccc(C(=O)Nc2ccon2)cc1 | 90.2%
COc1cc(/C=C/c2cc(/C=C/c3ccc(O)c(OC)c3)n(C(=O)Cc3ccccc3)n2)ccc1O | -18.7% (active)
CCCCCc1c(C)[nH]c(/C=C2\N=C(c3ccc[nH]3)C=C2Oc2ccc(Cl)cc2)c1C | -3.17% [100 µM] (active)
COC(=O)c1c(NC(=O)CSc2nnnn2-c2ccc(OC)cc2)sc(C)c1C | 103%
COC(=O)C1(NC(=O)CNC(=O)OCc2ccccc2)CCCC1 | 103%
COC(=O)[C@H](Cc1cnc[nH]1)NC(=O)[C@@H](NC(=O)Nc1cc(C(F)(F)F)cc(C(F)(F)F)c1)C(C)C | -82.7% [100 µM] (active)
COc1ccc(NC(=O)c2ccccc2-c2ccccc2)c(C(N)=O)c1 | 88.3%
C/C(=C\CCc1ccoc1)CC/C=C(\C)CCCNc1ccc(F)cc1 | 93.5%
COc1cc(/C=C2\CN(C)CC3=C2Nc2nc(SC)[nH]c(=O)c2C3c2cc(OC)c(OC)c(OC)c2)cc(OC)c1OC (stereo not given) | 101%
NS(=O)(=O)c1ccc(-n2ncc3c(N/N=C/c4ccccc4)ncnc32)cc1 | 97.2%
COc1ccc([N+](=O)[O-])c(S(=O)(=O)c2ccc(Cl)cc2)n1 | 77.1%
NS(=O)(=O)c1ccc(N2CC(c3nc4ccccc4[nH]3)CC2=O)cc1 (stereo not given) | 84.4%

SMILES | growth
Nc1ccc2c(c1)Cc1cc(Cl)c(Cl)cc1-2 | 82.6%
C/C(=C\CCc1ccsc1)CC/C=C(\C)CCCN1CCSCC1 | 94.8%
COc1cc(C(=O)c2cc3c(cc2C)OCO3)cc(OC)c1OC | 43.1%
Cc1cccc2nnc(-c3ccccc3)n12 | 107%
O=[N+]([O-])c1cc([N+](=O)[O-])c(N2CCCC2)cc1NN=C(c1ccc(O)cc1)c1ccc(O)cc1 | 38.2%
C[C@@H]1[C@H]2[C@H](C=C3[C@@H]4CC[C@H]5Cc6nc7c(nc6C[C@]5(C)[C@H]4C[C@@H](O)[C@@]32C)C[C@@H]2CC[C@H]3C4=C[C@@H]5O[C@@]6(CC[C@](C)(CO)O6)[C@@H](C)[C@@]5(O)[C@@]4(C)[C@H](O)C[C@@H]3[C@@]2(C)C7)O[C@]12CCC(C)(C)O2 | 8.43% (active)
CCCCc1n(Cc2ccc3ccccc3c2)cc[n+]1Cc1ccc2ccccc2c1 | 8.66% (active)
COc1cc(Cl)cc(-c2nn(-c3cccc(NC(=O)c4cc(C(F)(F)F)cc(C(F)(F)F)c4)c3)cc2-c2ccncc2)c1 | 83%
c1ccc(-c2oc(-c3ccccc3)c3ccccc23)cc1 | 112%
C[C@@H]1C[C@@H]([C@@H](CC2CC(=O)NC(=O)C2)OC(=O)CC(=O)c2ccccc2)C(=O)[C@@H](C)C1 | 16.8%
COc1ccc(OC)c(CCn2cncc2-c2c[nH]c3cc(Br)ccc23)c1 | 79.5%
O=C(O)C1CCN(S(=O)(=O)c2ccc(-c3ccccc3)cc2)CC1 | 125%
C[C@]12CCC(=O)C=C1CC[C@H]1[C@@H]3C[C@@H](O)[C@](O)(C(=O)CO)[C@@]3(C)C[C@H](O)[C@@]12F | 86.7%
COc1cccc(/C=N/Nc2nc3ccccc3s2)c1OC | 97.7%
CN1CCN(CCCOc2ccc3ncnc(Nc4ccc(OCc5cccc(F)c5)c(Cl)c4)c3c2)CC1 | -59.4% (active)
Nc1ccccc1-c1ccn[nH]1 | 83%
COc1cc(/C=C/C(=O)CC(=O)/C=C/c2ccc(OC(=O)C3C4CC5CC(C4)CC3C5)c(OC)c2)ccc1OC(=O)C1C2CC3CC(C2)CC1C3 (stereo not given) | 87.2%
Nc1nc(Nc2ccccc2SSc2ccccc2Nc2nc(N)nc(-c3cccc(Cl)c3)n2)nc(-c2cccc(Cl)c2)n1 | 97.5%
COc1cc(C2CC(C3C(=O)N(C)C(=O)N(C)C3=O)=NN2C=O)cc(OC)c1OC (stereo not given) | 107%
CCOC(=O)c1sc(NC(=O)COc2ccc(/C=C3\CCc4cc(OC)ccc4C3=O)cc2)nc1C | 103%

Source: PubChem BioAssay (NCI)
